This passage reports outcome and AC50 results from PubChem BioAssay (EPA / NIEHS).

Inconclusive results are not listed. A structure can be active in one record and inactive in another. Calls of active or inactive are those of the source. Rule for the calls: active = hit-call score of the fitted dose curve at least 0.9, where 1 is the maximum; inconclusive = response in the unintended direction; inactive = score below 0.9.

A short description of experiment [1]: LTEA_HepaRG_LDH_cytotoxicity: Cytotoxicity Assessment in the Life Technologies and Expression Analysis (LTEA) Assay (AID 2283563). In short, it runs like this: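 Human HepaRG hepatic cells are treated with test chemicals for 48 h at up to 100 uM in 0.5% DMSO. Cytotoxicity is scored from medium LDH against the vehicle control.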
Experiment [2] can be described thus: TOX21_p53_BLA_p2_viability: Viability Assessment in the Tox21 HCT-116 p53 Agonism Beta-lactamase Assay, Phase 2 (AID 2283591).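 Note: compound exposure lasted 16 h at 37 °C; actives lower the ATP signal meaning cytotoxicity.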 In short, it runs like this:
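HCT-116 p53-bla cells (4000/well) rested 5 h at 37C, then received compounds in DMSO (217-fold dilution) for 16 h at 37C, 5% CO2. After the CCF4 read, CellTiter-Glo was added; ATP luminescence was read after 30 min at room temperature.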

Experiment [3] addresses Cellular tumor antigen p53 (Homo sapiens) (UniProt P04637). The experiment can be described thus: TOX21_p53_BLA_p2_ratio: Tox21 HCT-116 p53 Agonism Beta-lactamase Assay, Ratio, Phase 2 (AID 2283592). In short, it runs like this: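 Cleaved-to-uncleaved substrate ratio (460 vs 530 nm) measured in HCT116 cells with an inducible beta-lactamase reporter linked to p53 activity. Compounds incubated 16 h at 37C before 2 h room-temperature CCF4-AM loading.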

The target is the same in experiment [4]. The experiment can be described thus: TOX21_p53_BLA_p3_ratio: Tox21 HCT-116 p53 Agonism Beta-lactamase Assay, Ratio, Phase 3 (AID 2283596). In short, it runs like this:
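Cells were seeded at 4000/well, rested 5 h at 37C, then dosed with DMSO compound solutions (217-fold dilution) for 16 h. CCF4-AM substrate was loaded for 2 h at room temperature, and the 460/530 nm emission ratio was fitted for gain of signal versus DMSO.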

The target is the same in experiment [5]. The experiment can be described thus: TOX21_p53_BLA_p5_ratio: Tox21 HCT-116 p53 Agonism Beta-lactamase Assay, Ratio, Phase 5 (AID 2283599). In short, it runs like this: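 HCT-116 cells carrying a p53-inducible beta-lactamase reporter were seeded at 4000 cells/well and dosed after 5 h with compound in DMSO (217-fold dilution). After 16 h at 37C, CCF4-AM substrate was added for 2 h, and the 460/530 nm emission ratio was scored as gain-of-signal versus DMSO.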

Experiment [6] in a line: TOX21_p53_BLA_p5_viability: Viability Assessment in the Tox21 HCT-116 p53 Agonism Beta-lactamase Assay, Phase 5 (AID 2283600). In short, it runs like this: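 Viability is taken from cellular ATP content, measured by luciferase luminescence in the same wells after the beta-lactamase ratio read. Cells are seeded at 4000 per well and exposed to DMSO-dissolved compounds, diluted 217-fold, for 16 h.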

The target of experiment [7] is Cellular tumor antigen p53 (Homo sapiens) (UniProt P04637). The experiment in a line: TOX21_p53_BLA_p4_ratio: Tox21 HCT-116 p53 Agonism Beta-lactamase Assay, Ratio, Phase 4 (AID 2283601). In short, it runs like this:
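HCT116 cells carrying an inducible beta-lactamase reporter were plated at 4000 cells/well, rested 5 h, then exposed to compounds in DMSO (217-fold dilution) for 16 h at 37C. CCF4-AM substrate was loaded 2 h at room temperature; 460/530 nm emission ratio scored gain-of-signal versus DMSO.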

Experiment [8] can be described thus: Tanguay_ZF_120hpf_MORT_legacy: (Legacy) Oregon State University Tanguay Lab 120 Hour Post-fertilization zebrafish Assay for Mortality (AID 2283633).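 For AC50: fitted as increase in binary mortality versus DMSO negative control.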 In short, it runs like this: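 Mortality endpoint from a multiplexed whole-embryo zebrafish screen. Dechorionated wild-type embryos received compound at 6 hpf and remained under static exposure at 28C until 120 hpf, with death noted as a present/absent call.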

The nature of experiment [9]: Tanguay_ZF_120hpf_YSE_legacy: (Legacy) Oregon State University Tanguay Lab 120 Hour Post-fertilization zebrafish Assay for Yolk Sac Edema (AID 2283634).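 For AC50: actives raise the incidence of yolk sac edema above the DMSO baseline.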 In short, it runs like this: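 Readout: presence or absence of yolk sac edema at 120 hpf, fitted upward against DMSO controls. Exposure ran statically from 6 hpf in dechorionated embryos kept at 28C.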
Experiment [10] can be described thus: ATG_XTT_Cytotoxicity: Cytotoxicity Assessment in the Attagene TRANS-FACTORIAL HepG2 Assay (AID 2283584). In short, it runs like this: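 Transfect HepG2 with GAL4-UAS reporter units, dose compound, incubate 24 h, then measure viable cell number by XTT. Fit concentration response against DMSO baseline.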

Chain of Cellular tumor antigen p53 (Homo sapiens) (P04637 whole entry, looked up): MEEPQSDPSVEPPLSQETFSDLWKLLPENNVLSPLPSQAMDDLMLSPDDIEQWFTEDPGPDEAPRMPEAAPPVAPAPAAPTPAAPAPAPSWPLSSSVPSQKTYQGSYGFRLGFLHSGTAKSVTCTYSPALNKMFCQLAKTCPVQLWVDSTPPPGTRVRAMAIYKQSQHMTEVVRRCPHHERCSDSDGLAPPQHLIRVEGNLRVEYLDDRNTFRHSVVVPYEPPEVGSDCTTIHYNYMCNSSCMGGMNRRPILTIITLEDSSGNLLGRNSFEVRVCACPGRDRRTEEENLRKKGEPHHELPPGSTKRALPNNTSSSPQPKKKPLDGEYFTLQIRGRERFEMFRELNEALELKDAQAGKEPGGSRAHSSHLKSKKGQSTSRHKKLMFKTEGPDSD

For the compound `CCOC(N)=O`, the compound was classed as inactive in [1], in experiment [2], in experiment [3], in experiment [4], in [5] and in experiment [6]. Moreover, the result in experiment [7], in experiment [8] and in experiment [9] was inactive. Besides, in experiment [4], the AC50 was 88.1 µM (active).

For the compound `O=C(O)CO`, the compound was classed as inactive in experiment [10].

`CCCCCCCC/C=C\CCCCCCCC(=O)OC[C@@H](O)[C@H]1OC[C@H](O)[C@H]1O`: the compound was classed as inactive in experiment [1], in [10], in [2], in [3], in [4] and in experiment [5]. The outcome in experiment [6], in [7] and in experiment [8] was inactive.

On to `NC(=O)NN=Cc1ccc([N+](=O)[O-])o1`, for which the compound was called inactive in experiment [10], in experiment [2], in [3], in experiment [4], in experiment [5] and in [6]. Besides, the outcome in experiment [7], in experiment [8] and in experiment [9] was inactive.

In the case of `NC(=O)N(O)[C@@H]1COc2cc(OCc3ccccc3)ccc21`, the compound was called inactive in experiment [1], in experiment [8] and in experiment [9].

On to `OCCOCCOCCO`, for which the compound was classed as inactive in experiment [10], in experiment [2], in experiment [3], in experiment [4], in experiment [5] and in experiment [7]. In addition, the call in experiment [8] and in experiment [9] was inactive.

For the compound `c1ccc2c(c1)-c1cccc3c1c-2cc1ccccc13`, the compound was classed as inactive in experiment [10], in experiment [8] and in experiment [9].

Take `Cn1cc[nH]c1=S`: the compound was called inactive in experiment [10] and in experiment [8].

With `Cn1c(=O)c2[nH]cnc2n(C)c1=O`, the call in experiment [10], in experiment [3], in experiment [4], in experiment [5], in experiment [6] and in experiment [7] was inactive. Besides, the call in experiment [8] and in experiment [9] was inactive.

Turning to `c1ccc2cc3ccccc3cc2c1`, the compound was called inactive in experiment [2], in experiment [3], in experiment [4], in experiment [5], in [6] and in experiment [7]. Further, the compound was called inactive in experiment [8] and in [9].

For `OCCNCCO`, the outcome in [10], in experiment [8] and in experiment [9] was inactive.

For the compound `OCc1ccccc1`, the compound was classed as inactive in experiment [8] and in experiment [9].

As for `COc1cc2c(c(OC)c1OC)-c1ccc(OC)c(=O)cc1[C@@H](NC(C)=O)CC2`, the outcome in experiment [10] and in experiment [8] was inactive. For the same compound, the AC50 in experiment [9] is 27.1 µM (active).

For the compound `CC[C@H](C)C(=O)O[C@H]1C[C@H](O)C=C2C=C[C@H](C)[C@H](CC[C@@H](O)C[C@@H](O)CC(=O)O)[C@H]21`, the compound was called inactive in [10] and in experiment [9].

On to `C=CCc1cc(S(=O)(=O)c2ccc(O)c(CC=C)c2)ccc1O`, for which the outcome in experiment [10], in experiment [8] and in experiment [9] was inactive.

For the compound `C[C@@H](Oc1ccc(CNC(=O)c2cccnc2Oc2ccc3c(c2)OCO3)c(F)c1)C(=O)O`, the compound was classed as inactive in experiment [8] and in experiment [9].

`CCc1cccc(CC)c1N`: the compound was classed as inactive in [10], in experiment [3], in experiment [4], in experiment [5], in [6] and in [7]. For the same compound, the outcome in experiment [8] and in experiment [9] was inactive.

`CCc1ccc(O)c(C(C)(C)C)c1`: the compound was classed as inactive in experiment [10], in experiment [4], in experiment [6], in experiment [8] and in experiment [9]. Further, the AC50 in experiment [2] was 69.5 µM (active); in experiment [3], 69.7 µM (active); in experiment [7] it was 53.1 µM (active).

On to `Nc1ccn([C@@H]2O[C@H](CO)[C@@H](O)[C@@H]2O)c(=O)n1`, for which the outcome in [10], in [8] and in experiment [9] was inactive.

For the compound `COc1cc(C(C)C)c2c(c1)S(=O)(=O)N(COc1cc(=O)n3cccc(OCCN4CCCCC4)c3n1)C2=O`, the compound was called inactive in [8] and in experiment [9].

Regarding `c1ccc2ncccc2c1`, the outcome in [2], in experiment [3], in experiment [4], in experiment [5], in [6] and in experiment [7] was inactive. Besides, the compound was classed as inactive in experiment [8] and in experiment [9].

Consider `Cc1ccc(S(=O)(=O)NC(=O)NN2CCCCCC2)cc1`, for which the compound was called inactive in [10] and in experiment [8].

Turning to `CCCc1ccccc1`, the result in experiment [3], in [6], in experiment [8] and in experiment [9] was inactive.

For the compound `CCCC(CCC)C(=O)O`, the result in [10], in experiment [8] and in experiment [9] was inactive.

On to `CCCCN1C(=O)[C@@H]([C@H](O)C2CCCCC2)NC(=O)C12CCN(Cc1ccc(Oc3ccc(C(=O)O)cc3)cc1)CC2`, for which the compound was classed as inactive in experiment [2], in experiment [8] and in experiment [9]. In addition, the AC50 in experiment [3] was 38.1 µM (active); in [4] it was 48.8 µM (active); in [5], 63.7 µM (active); in [7] it was 57.9 µM (active).

Turning to `CCOc1ccc2[nH]cc(C(=O)NCc3ccccc3)c(=O)c2n1`, the compound was classed as inactive in experiment [8] and in [9].

Consider `CCCOc1ccc(S(=O)(=O)N2CCN(CC)CC2)cc1-c1nc2c(CC)n(Cc3ccccn3)nc2c(=O)[nH]1`, for which the result in experiment [8] and in experiment [9] was inactive.

As for `CC(=O)c1ccccc1`, the outcome in [2], in experiment [3], in [4], in [5], in experiment [6] and in [7] was inactive. Besides, the outcome in experiment [8] and in [9] was inactive.

Consider `CCCCCOC(C)=O`, for which the outcome in experiment [10], in [8] and in [9] was inactive.

Turning to `NNC(=O)c1ccncc1`, the outcome in experiment [10], in [2], in experiment [3], in experiment [6], in experiment [7] and in experiment [8] was inactive. For the same compound, the call in [9] was inactive.

Turning to `Cc1cccc(O)c1C`, the compound was classed as inactive in experiment [10], in experiment [2], in experiment [4], in experiment [5], in experiment [6] and in [7].

Turning to `Cc1nc(-c2ccccn2)ncc1C(=O)Nn1cc(C)c2cc(F)ccc21`, the outcome in experiment [8] and in experiment [9] was inactive.

As to `CCCCOC(=O)c1ccccc1`, the outcome in experiment [3], in experiment [4], in [6], in experiment [7], in experiment [8] and in experiment [9] was inactive.

In the case of `OCC(CO)(CO)CO`, the result in experiment [10], in [8] and in experiment [9] was inactive.

As to `COCc1nnc(-c2ccc[n+]([O-])c2)n1-c1c(Cl)c(Cl)cc2[nH]c(=O)c(=O)[nH]c12`, the compound was called inactive in experiment [8] and in [9].

As to `OC[C@H]1O[C@@](CO)(O[C@H]2O[C@H](CO)[C@@H](O)[C@H](O)[C@H]2O)[C@@H](O)[C@@H]1O`, the outcome in experiment [10], in experiment [8] and in [9] was inactive.

As to `O=C(O)c1ccc2c(c1)nc(C(=O)NC1CCN(C3CC3)CC1)n2Cc1cc(-c2ccc(Cl)s2)on1`, the result in [3], in [4], in experiment [5], in [6], in [7] and in experiment [8] was inactive. Moreover, the compound was classed as inactive in [9].

For the compound `O=C(O)c1cccc(C[C@@H]2COc3ccc(OCc4nc5cc(F)ccc5s4)cc3[C@@H]2O)c1`, the result in experiment [2], in experiment [3], in experiment [4], in experiment [5] and in [7] was inactive. In addition, the concentration at half-maximal activity (AC50) in experiment [8] was 26 µM (active); in [9], 5.39 µM (active).

Turning to `O=C(O)c1cccc(C(=O)O)c1`, the call in experiment [10], in experiment [8] and in experiment [9] was inactive.

For `CC(C)CCCCCCOC(=O)C1CCCCC1C(=O)OCCCCCCC(C)C` (stereo not given), the result in [8] and in experiment [9] was inactive.

In the case of `OC[C@H]1O[C@@H]2O[C@H]3[C@H](O)[C@@H](O)[C@@H](O[C@H]4[C@H](O)[C@@H](O)[C@@H](O[C@H]5[C@H](O)[C@@H](O)[C@@H](O[C@H]6[C@H](O)[C@@H](O)[C@@H](O[C@H]7[C@H](O)[C@@H](O)[C@@H](O[C@H]1[C@H](O)[C@H]2O)O[C@@H]7CO)O[C@@H]6CO)O[C@@H]5CO)O[C@@H]4CO)O[C@@H]3CO`, the compound was called inactive in [10], in experiment [8] and in experiment [9].

`CCn1nc(C)c2c1C(=O)NCC(c1ccc(O)cc1)=N2`: the result in [2], in experiment [3], in [4], in experiment [5], in [7] and in experiment [8] was inactive.

Regarding `CCCCCCCC1CCC(=O)O1` (stereo not given), the outcome in [8] was inactive. Besides, in experiment [9], the AC50 was 25.9 µM (active).
